Assay outcomes: PubChem, several laboratories
MEX-5 binding = MEX-5 zinc finger RNA-binding disruptors – biochemical, C. elegans, fluorescence polarization, MLPCN library, primary screen; Zinc finger protein mex-5 (Caenorhabditis elegans), Q9XUB2; MEX-5/FITC-TCR2 RNA binding; hits give low values; activity score (negative = inhibition of binding), % at 10 µM; actives 0.38% (n = 300,000); AID 1832, 2009;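 active = inhibition past about -25% in most replicates, and total fluorescence under double the plate's negative control median, limit read from the data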;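 note: 0% = DMSO and -100% = 5 µM competing unlabeled TCR2 RNA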
Target sequence (Q9XUB2 whole entry, looked up): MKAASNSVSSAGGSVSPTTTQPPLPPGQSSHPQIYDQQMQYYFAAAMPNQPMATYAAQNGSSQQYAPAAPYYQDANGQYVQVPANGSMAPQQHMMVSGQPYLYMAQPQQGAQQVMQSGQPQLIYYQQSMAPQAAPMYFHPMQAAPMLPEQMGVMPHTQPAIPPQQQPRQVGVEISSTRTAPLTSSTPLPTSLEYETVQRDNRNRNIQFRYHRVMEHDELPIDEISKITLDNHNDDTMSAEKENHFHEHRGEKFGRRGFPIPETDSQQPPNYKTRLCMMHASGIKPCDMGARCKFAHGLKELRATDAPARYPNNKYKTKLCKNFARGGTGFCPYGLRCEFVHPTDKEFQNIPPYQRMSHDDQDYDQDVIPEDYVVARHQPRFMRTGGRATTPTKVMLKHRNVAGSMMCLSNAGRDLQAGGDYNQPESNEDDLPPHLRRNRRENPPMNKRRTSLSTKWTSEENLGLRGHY
VLA-4 inh = inhibition in human VLA-4 binding assay, primary screen, VLA-4 allosteric modulator project, MLPCN library, flow cytometry, VLA-4 expressing cells; Integrin alpha-4 (Homo sapiens), P13612; ligand binding flow cytometry; inhibition, % (about 7 µM as worked out from the volumes in the protocol); actives 0.2% (n = 330,000); AID 2557, 2010; in the data active = inhibition above about 50%
JMJD2C inh = inhibitors of GASC-1 histone demethylase, primary screen, biochemical, fluorescence, DELFIA europium | actives 0.069% (n = 330,000) | GST-JMJD2C(1-420) H3K9me3 demethylation | inhibition, % at 2.35 µM | Lysine-specific demethylase 4C (Homo sapiens), Q9H3R0;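 active = more than half of a compound's replicate wells show inhibition beyond 50%, single wells judged on their own value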;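 note: signal counts dimethyl H3K9 product captured on neutravidin plate; 0% = median of DMSO wells and 100% = 0.3 times that DMSO median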
Exocytosis inh = LAMP-1 surface exposure blockers, TALL-104 cells – cell-based, flow cytometry, MLPCN library, primary screen | actives 0.66% (n = 360,000) | TALL-104 LAMP-1 surface exposure; cells stimulated with thapsigargin and PMA | inhibition, % at 10 µM | AID 651702, 2012;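 active = inhibition above about 55%, limit read from the data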
HTR2A ag = mouse Htr2a agonists via beta-arrestin recruitment, primary screen, cell-based, luminescence; 5-hydroxytryptamine receptor 2A (Mus musculus), P35363; CHO-K1 mHTR2A beta-arrestin complementation; percent of 30 µM serotonin response; activation, % at 7.6 µM; actives 0.66% (n = 360,000);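 active = activation above a run cutoff, the mean activation of all tested compounds plus 3 SD, cut at about 14% in these data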;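 note: 0% = plate median of compound wells and 100% = 30 µM serotonin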
V-ATPase pHluor = regulators of yeast V-ATPase proton pumping, primary screen, pHLuorin cytosolic pH fluorescence; actives 0.37% (n = 350,000); S. cerevisiae; AID 504577, 2011; response, % at 10 µM; in the data active = response mostly above about 7.3%, no sharp cut-off; inactive = mostly below about 5.4%; note: actives read high
Granule exo CP1 = inhibitors of lytic granule exocytosis, confirmation, TALL-104 cells, flow cytometry, Cherry Pick01 | shares compounds with Exocytosis inh | actives 11% (n = 1,500) | LAMP-1 externalization; stimulated with PMA plus thapsigargin | AID 651954, 2012 | inhibition, % at 10 µM; in the data active = inhibition above about 60%;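 note: 0% = stimulated vehicle wells and 100% = unstimulated wells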
* = called active by the depositor; nt = not tested or not shown. A selection: hits, their analogues and other compounds. The true share with any hit is near 2.2%.

SMILES	MEX-5 binding	VLA-4 inh	JMJD2C inh	Exocytosis inh	HTR2A ag	V-ATPase pHluor	Granule exo CP1
COc1cc(NC(=O)c2c(-c3ccccc3Cl)noc2C)c2ncccc2c1	3.1	19.6	1.8	82.2*	0.7	-6.0	-7.2
CC1CN(S(=O)(=O)c2cccc(C(=O)NCCC3=CCCCC3)c2)CC(C)O1 (stereo not given)	-2.0	6.2	3.1	2.4	-1.9	-3.8	nt
CCOc1ccc(Cl)cc1CNCCCSc1nc(C)cc(C)n1	-0.8	12.7	-4.6	86.7*	-2.8	1.0	-3.1
Cc1ccc2nc3c(cc(C(=O)NC4CCS(=O)(=O)C4)n3Cc3ccccc3)c(=O)n2c1 (stereo not given)	-1.0	27.2	11.8	2.3	0.7	-1.3	nt
COc1ccc(OC)c(NC(=O)c2cccc3c2C(=O)N(C2CCCCC2)C3)c1	2.9	1.6	-15.0	78.3*	0.1	-0.2	-13.4
CCc1ccc(NCc2ccc(OC)c(Cn3ccnc3)c2)cc1	-16.6	0.7	-2.1	57.8*	-11.5	5.9	-12.6
COc1ccc(CNC(=O)C2CCN(S(=O)(=O)N3CCCCC3)CC2)c(OC)c1	-1.3	-3.8	15.9	-0.4	1.5	-0.1	nt
O=C(Nc1ccc(F)cc1)C(CCc1ccccc1)N1CCN(C(=O)c2ccco2)CC1 (stereo not given)	nt	nt	nt	-11.9	-2.8	nt	nt
O=c1[nH]c2ccccc2c2nc(-c3cccc(S(=O)(=O)N4CCCC4)c3)nn12	1.9	-6.5	28.8	1.8	-2.7	4.4	nt
COc1cccc(NC(=O)c2sc3nc(N4CCOCC4)c4c(c3c2N)CCCC4)c1	0.4	9.7	-4.5	69.4*	5.6	-4.4	-15.5
CC(=O)Nc1ccc(NC(=O)C2CCN(c3ccc(C(F)(F)F)cn3)CC2)cc1	-0.4	0.7	-1.4	-0.4	5.9	-2.1	nt
N#Cc1nc(COc2ccccc2Cl)oc1NCc1ccc(F)cc1	-1.4	-7.6	30.1	59.0*	-5.3	0.1	-13.7
CC1CCN(C(=O)CCCN2C(=O)c3cccnc3Oc3ccc(Cl)cc32)CC1	1.1	5.1	15.1	0.0	-5.4	3.0	nt
Cc1ccc(S(=O)(=O)n2ccc3c(OCCOCCNCc4ccc(F)cc4)cccc32)cc1	6.1	10.8	6.5	74.8*	-16.3	-0.2	68.8*
COc1ccc(/C=C/c2noc(-c3ccccc3O)n2)cc1	0.7	-4.1	-0.6	1.5	3.1	0.9	nt
CC(C)CC(=O)NC1(C(F)(F)F)NC(=O)N(c2ccccc2)C1=O (stereo not given)	2.8	-5.2	2.1	90.5*	-2.1	-3.6	-4.5
O=C1NC[C@@H]2CCCN2C1=O	nt	nt	nt	-8.6	5.1	nt	nt
Cc1ccc(Nc2cc(C)c(O)c(C)c2)cc1	2.5	-14.8	2.9	67.3*	6.9	1.7	18.6
COc1cc(NC(=O)c2ccc(F)cc2)c(OC)cc1Cl	-0.2	-2.1	-7.4	-1.9	3.6	1.9	nt
Cc1cccc(OCCOC(=O)c2c(-c3ccccc3)noc2C)c1	-0.8	-6.3	11.2	75.0*	5.2	2.6	-8.9
Cc1cc(Br)cc(Cl)c1OCC(=O)N1CCN(C(=O)c2ccco2)CC1	nt	13.5	9.6	89.1*	1.0	2.0	-13.6
CC1(C(=O)NS(=O)(=O)c2ccccc2Cl)CCN1C(=O)CCc1ccccc1 (stereo not given)	nt	nt	nt	-6.1	3.5	nt	nt
C[C@H](c1ccccc1)N1C[C@@H](COCc2ccccc2)Oc2cc(N3CC[C@@H](N(C)C)C3)ccc2S1(=O)=O	nt	nt	nt	63.0*	-1.5	nt	12.6
COc1ccc(Cn2c(SCc3ccccc3C)nc3cc(OC)c(OC)cc3c2=N)cc1	-2.5	-9.8	-11.3	95.8*	-8.2	-3.4	59.2
Cc1ccc([C@H]2C(C(=O)O)=C[C@@H](CC3CCCC3)N2S(=O)(=O)c2ccc(C)cc2)cc1	nt	48.2	nt	-2.7	8.3	0.2	nt
SMILES	MEX-5 binding	VLA-4 inh	JMJD2C inh	Exocytosis inh	HTR2A ag	V-ATPase pHluor	Granule exo CP1
COc1cc(/C=C(\C#N)C(=O)Nc2cccc(C(=O)O)c2)ccc1OCc1ccc(F)cc1	0.5	10.3	-15.0	-4.4	-18.9	3.3	nt
NCCc1c(-c2ccccc2)n(-c2ccccc2)c2ccccc12	1.3	nt	18.9	90.6*	-2.4	-1.8	69.8*
Clc1cccc(Cl)c1C1Nc2cccc3cccc(c23)N1	1.5	-6.6	-3.1	85.3*	3.2	1.1	46.0
CC1(NC(=O)Cc2csc(-c3cccc(Cl)c3)n2)CCS(=O)(=O)C1 (stereo not given)	nt	-4.3	-16.6	-7.8	4.8	-0.6	nt
CCC(CC)C(=O)Nc1ccc(Sc2ccc([N+](=O)[O-])cc2)cc1	-0.9	7.4	-2.6	55.6*	-3.1	4.3	-0.5
CC(=O)N1CCN(S(=O)(=O)c2cccc(C(=O)OCC(=O)N(Cc3ccccc3)C(C)(C)C)c2)CC1	nt	-12.0	-1.0	-2.2	-6.0	0.4	nt
C/C(CC(=O)Nc1ccc(N(C)C)cc1)=N\NC(=O)c1ccc(Cl)cc1	-0.7	-0.3	-8.5	-2.0	-6.3	1.1	nt
CS(=O)(=O)c1ccc(C(=O)CN2C(=O)NC3(CCCc4ccccc43)C2=O)cc1 (stereo not given)	nt	-0.1	nt	-4.2	2.9	7.9	nt
Cn1c(CCN2CCN(c3ccccn3)CC2)nc2cc(NS(=O)(=O)c3ccccc3)ccc21	1.7	10.6	0.6	-1.0	0.9	0.7	nt
CC1=C(C(=O)OCc2ccccc2)C(c2ccc(Cl)cc2Cl)NC(=O)N1CCCC(=O)O (stereo not given)	nt	-5.1	-3.9	75.4*	-4.4	-3.4	-5.1
CCOC(=O)N1CCN(S(=O)(=O)c2ccc(C(=O)N(CCCN(C)C)c3nc4ccc(CC)cc4s3)cc2)CC1	-0.6	1.5	-9.5	62.3*	-3.3	nt	-2.6
CCC(=O)c1ccccc1OCCCN1CCC(Cc2ccccc2)CC1	-2.0	14.8	-8.0	65.0*	-3.4	-2.6	-8.3
CCOC(=O)N1CCN(S(=O)(=O)c2ccc(C(=O)Nc3nc4ccc(F)cc4s3)cc2)CC1	1.7	8.9	14.0	2.8	-0.6	2.3	nt
CCOC(=O)C1(CCOc2ccccc2)CCN(Cc2cc(OC)ccc2OC)CC1	0.6	7.4	-2.1	83.7*	-6.2	-1.6	-6.9
CN1CCN(c2ccc(NC(=O)c3ccc(-c4ccc(Cl)cc4)o3)cc2)CC1	-3.4	2.2	-5.3	73.2*	0.6	-4.3	90.9*
COc1ccc(CCNC(=O)c2cc3c(=O)n4cccc(C)c4nc3n(CC3CCCO3)c2=N)cc1 (stereo not given)	2.4	10.7	1.4	62.0*	-0.9	7.8	-3.8
